Experimental data from the supplement of paper PMC4709259.
± gives the standard deviation.

Tests used:
Jurkat [1] = test: mean cell size (FSC-A) relative to DMSO control (fraction of control); higher = larger cells; details: 48 h
Method in brief: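 Jurkat cells at 600 cells/µl were incubated for 1 h and then treated for 48h with the Enzo Screen-Well FDA Approved Drug Library v2.0 at 25µM, with DMSO at 0.9% (v/v) final. Compounds that reduced counts below 20% of controls were retested in 10-fold dilutions down to 25nM. Cell count and mean cell size, taken as forward scatter area, were measured by flow cytometry relative to solvent-only controls. Each plate carried 6-12 controls, and values are means of 3 biological replicates.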

Jurkat [2] = test: cell count relative to DMSO control (fraction of control); higher = more cells (less growth inhibition); details: 48 h

| SMILES | mean cell size (Jurkat [1]) | cell count (Jurkat [2]) |
| --- | --- | --- |
| CN(C)[C@@H]1C(=O)C(C(N)=O)=C(O)[C@@]2(O)C(=O)C3=C(O)c4c(O)cccc4[C@@](C)(O)[C@H]3C[C@@H]12 [Tetracycline] (concentration: 25 µM) | 0.998 ± 0.064 | 0.556 ± 0.046 |
| C[N+]1(C)CCCC(OC(=O)C(O)(c2ccccc2)c2ccccc2)C1 (stereo not drawn) [Mepenzolate Bromide] (concentration: 25 µM) | 0.91 ± 0.039 | 1.15 ± 0.042 |
| O=C(O[C@H]1C[C@H]2CC[C@@H](C1)[N+]21CCCC1)C(O)(c1ccccc1)c1ccccc1 [Trospium Chloride] (concentration: 25 µM) | 1.07 ± 0.049 | 0.982 ± 0.079 |
| CN1C(=O)CN=C(c2ccccc2)c2cc(Cl)ccc21 [Diazepam] (concentration: 25 µM) | 0.911 ± 0.048 | 0.925 ± 0.098 |
| N.N.[Cl][Pt][Cl] [Cisplatin (Cis-Diamineplatinum(Ii) Dichloride )] (concentration: 25 µM) | 1.043 ± 0.0024 | 0.895 ± 0.045 |
| COc1ccc2c(c1)[C@]13CCCC[C@@H]1[C@H](C2)N(C)CC3 [Dextromethorphan] (concentration: 25 µM) | 0.936 ± 0.022 | 0.841 ± 0.024 |
| NC(=O)C[S+]([O-])C(c1ccccc1)c1ccccc1 (stereo not drawn) [Modafinil (Schedule Iv)] (concentration: 25 µM) | 0.968 ± 0.014 | 0.807 ± 0.05 |
| CC(NC(C)(C)C)C(=O)c1cccc(Cl)c1 (stereo not drawn) [Bupropion] (concentration: 25 µM) | 0.935 ± 0.011 | 0.696 ± 0.15 |
| COC[C@@H](NC(C)=O)C(=O)NCc1ccccc1 [Lacosamide] (concentration: 25 µM) | 0.927 ± 0.067 | 0.639 ± 0.031 |
